Active and inactive are the calls of the source. Where a call stands in place of a potency, no number is given. The call rests on the fitted dose curve; in most records, active means well fitted activation curve with a large enough effect in the repeat runs; inconclusive means weak or mixed curves; inactive means flat fitted curve, though single readings scatter. Positions of bridges follow the written chain, without caps; N, C: chain ends. Non-standard residues stand in square brackets, D forms with d. Residues, ends and D or L forms follow the SMILES beside them. *: point of attachment. Dab(CH2SO3H) = N[C@@H](CCNCS(=O)(=O)O)C(=O)O; X3 = CC[C@@H](C)CCCCC(=O)*; Dab = NCC[C@H](N)C(=O)O
Biological target: Androgen receptor (Homo sapiens) (UniProt P10275)
Sequence (P10275 whole entry, looked up): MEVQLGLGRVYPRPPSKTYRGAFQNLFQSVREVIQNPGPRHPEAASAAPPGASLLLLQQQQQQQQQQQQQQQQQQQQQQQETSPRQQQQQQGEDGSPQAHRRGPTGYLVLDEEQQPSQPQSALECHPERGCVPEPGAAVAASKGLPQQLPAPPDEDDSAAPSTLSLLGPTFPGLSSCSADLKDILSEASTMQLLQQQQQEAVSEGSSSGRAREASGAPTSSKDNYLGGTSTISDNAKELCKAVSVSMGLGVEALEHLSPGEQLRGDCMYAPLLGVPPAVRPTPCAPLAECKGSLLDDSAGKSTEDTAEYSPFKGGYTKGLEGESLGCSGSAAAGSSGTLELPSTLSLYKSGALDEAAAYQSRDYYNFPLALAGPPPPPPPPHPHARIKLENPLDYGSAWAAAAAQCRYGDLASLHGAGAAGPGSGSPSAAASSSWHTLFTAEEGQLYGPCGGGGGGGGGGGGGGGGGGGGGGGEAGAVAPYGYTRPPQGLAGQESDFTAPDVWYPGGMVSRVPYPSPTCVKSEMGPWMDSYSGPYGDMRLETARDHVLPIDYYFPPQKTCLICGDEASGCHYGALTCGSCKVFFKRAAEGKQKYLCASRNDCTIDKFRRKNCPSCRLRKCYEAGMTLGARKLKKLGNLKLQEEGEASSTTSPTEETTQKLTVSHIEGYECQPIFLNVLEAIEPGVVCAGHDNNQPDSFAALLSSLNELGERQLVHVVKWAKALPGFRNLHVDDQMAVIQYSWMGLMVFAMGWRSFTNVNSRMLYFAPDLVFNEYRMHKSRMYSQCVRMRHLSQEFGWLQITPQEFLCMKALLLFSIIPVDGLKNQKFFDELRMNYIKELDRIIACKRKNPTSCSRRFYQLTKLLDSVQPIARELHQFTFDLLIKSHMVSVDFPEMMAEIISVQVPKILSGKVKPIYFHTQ
Test: qHTS assay to identify small molecule agonists of the androgen receptor (AR) signaling pathway using the MDA cell line (AID 743040; further: nearly all actives have a fitted effect of over 20% in size)
Conditions: MDA-kb2 AR-luc cells, MMTV luciferase, 16 h; series mostly up to 70.3 µM
Text: National Center for Advancing Translational Sciences [NCATS]
NIH Chemical Genomics Center [NCGC]
U.S. Environmental Protection Agency [EPA]
National Institutes of Environmental Health Sciences [NIEHS]
National Toxicology Program [NTP]
U.S. Food and Drug Administration [FDA]
Androgen receptor (AR), a nuclear hormone receptor, plays a critical role in AR-dependent prostate cancer and other androgen related diseases. Endocrine disrupting chemicals (EDCs) and their interactions with steroid hormone receptors like AR may cause disruption of normal endocrine function as well as interfere with metabolic homeostasis, reproduction, developmental and behavioral functions. To identify the compounds that activate AR signaling, MDA-kb2 AR-luc cell line (from ATCC, deposited by Wilson et al.) was used to screen the Tox21 10K compound library. MDA-kb2 AR-luc cell line is human breast carcinoma cell line that was stably transfected with a luciferase reporter gene under control of the MMTV promoter containing response elements for both androgen receptor (AR) and glucocorticoid receptor (GR).
Tox21 Assay Protocol Summary:
MDA-kb2 AR-luc cells were dispensed at 3,000 cells/5 uL/well of culture medium into white wall/solid-bottom 1536-well plates using a Multidrop Combi (ThermoFisher Scientific, Waltham, MA) dispenser. After the assay plates were incubated at 37C and 0% CO2 for 5 h, 23 nL of compounds dissolved in DMSO, positive controls or DMSO only was transferred to the assay plate by a Pintool station (Kalypsys, San Diego, CA). The plates were incubated at 37C and 0% CO2 for 16 h. Then 4 uL of ONE-Glo reagent (Promega, Madison, WI) was added to each plate using a Bioraptr Flying Reagent Dispenser (FRD) workstation (Beckman Coulter, Indianapolis, IN, USA) and luminescence was quantified on a ViewLux (PerkinElmer, Shelton, CT) plate reader after 30 min incubation at room temperature.
Potency means the concentration at half of the fitted maximal effect.

SMILES	Potency
Oc1ccc(Cl)c2c1CCC2	inactive
CCOc1cc(CC(=O)N[C@@H](CC(C)C)c2ccccc2N2CCCCC2)ccc1C(=O)O	11.4 µM (active)
C[C@@H]1O[C@@H]1P(=O)(O)O	inactive
CCc1ncnc2cc(OC)c(OC)cc12	inactive
Cc1cc(=O)c(C(=O)N[C@@H](C(=O)N[C@@H]2C(=O)N3C(C(=O)O)=C(CSc4nnnn4C)CS[C@H]23)c2ccc(O)cc2)c[nH]1	inactive
C=CCc1cc(S(=O)(=O)c2ccc(O)c(CC=C)c2)ccc1O	inactive
CC(=O)[C@]1(O)Cc2c(O)c3c(c(O)c2[C@@H](O[C@H]2C[C@H](N)[C@H](O)[C@H](C)O2)C1)C(=O)c1ccccc1C3=O	inactive
CC1(C)C[C@@H]1C(=O)N/C(=C\CCCCSC[C@H](N)C(=O)O)C(=O)O	inactive
CCCCCCCCCCCCCCCCC(C(=O)O)C(O)(CC(=O)O)C(=O)O (stereo not given)	inactive
NC(=O)C1c2ccccc2CCc2ccccc21	inactive
CC[C@@H](C)CCCCC(=O)N[C@@H](CCNCS(=O)(=O)O)C(=O)N[C@H](C(=O)N[C@@H](CCNCS(=O)(=O)O)C(=O)N[C@H]1CCNC(=O)[C@H]([C@@H](C)O)NC(=O)[C@H](CCNCS(=O)(=O)O)NC(=O)[C@H](CCNCS(=O)(=O)O)NC(=O)[C@H](CC(C)C)NC(=O)[C@@H](CC(C)C)NC(=O)[C@H](CCNCS(=O)(=O)O)NC1=O)[C@@H](C)O (X3-[Dab(CH2SO3H)]T[Dab(CH2SO3H)][Dab][Dab(CH2SO3H)][dL]L[Dab(CH2SO3H)][Dab(CH2SO3H)]T; lactam 4-C)	inactive
CCN(CC)CCn1c(=O)c(Cc2ccc(OC)cc2)nc2ccccc21	inactive
O=C(O)C[C@H](O)C[C@H](O)/C=C/c1c(C2CC2)nc2ccccc2c1-c1ccc(F)cc1	inactive
C[N+]1(CCCCC[N+]2(C)CCCC2)CCCC1	inactive
COc1cc(NS(C)(=O)=O)ccc1Nc1c2ccccc2nc2ccccc12	inactive
CCC[C@@H]1C[C@@H](C(=O)N[C@@H]([C@H]2O[C@H](SC)[C@H](OP(=O)(O)O)[C@@H](O)[C@H]2O)[C@H](C)Cl)N(C)C1	inactive
Nc1c(CC(=O)O)cccc1C(=O)c1ccccc1	inactive
O=C(O)COc1ccc(C(=O)c2cccs2)c(Cl)c1Cl	inactive
CN1CC[C@H](c2c(O)cc(O)c3c(=O)cc(-c4ccccc4Cl)oc23)[C@H](O)C1	inactive
COc1cccc2c1[C@@H]1CN(CCCCn3c(=O)[nH]c4c(sc5ncc(-c6ccccc6)nc54)c3=O)C[C@@H]1CO2	inactive

SMILES	Potency
c1ccc2c(c1)OCC(CN1CCCCC1)O2 (stereo not given)	inactive
C/C=C/C1=C(C(=O)O)N2C(=O)[C@@H](NC(=O)[C@H](N)c3ccc(O)cc3)[C@H]2SC1	inactive
CC(C)NCC1CCc2cc(CO)c([N+](=O)[O-])cc2N1 (stereo not given)	inactive
COc1ccc([C@@H]2CC(=O)c3c(O)cc(O[C@@H]4O[C@H](CO[C@@H]5O[C@@H](C)[C@H](O)[C@@H](O)[C@H]5O)[C@@H](O)[C@H](O)[C@H]4O)cc3O2)cc1O	inactive
CCCCCCCCCCCCCCCC(=O)OC[C@H](COP(=O)([O-])OCC[N+](C)(C)C)OC(=O)CCCCCCCCCCCCCCC	inactive
CC[C@@H](C(=O)[C@@H](C)[C@@H](O)[C@H](C)CCc1ccc(C)c(O)c1C(=O)O)[C@H]1O[C@](CC)([C@H]2CC[C@](O)(CC)[C@H](C)O2)C[C@@H]1C	1.88 µM (active)
COc1ccc(/C=C/C(=O)O)cc1	inactive
C[C@@H]1O[C@@H](OC[C@H]2O[C@@H](Oc3c(-c4ccc(OCCO)c(OCCO)c4)oc4cc(OCCO)cc(O)c4c3=O)[C@H](O)[C@@H](O)[C@@H]2O)[C@H](O)[C@H](O)[C@H]1O	inactive
O=P(O)(O)OP(=O)(O)OP(=O)(O)O	inactive
O=C(O)Cc1nn(Cc2ccc(Br)cc2F)c(=O)c2ccccc12	inactive
O=C1c2ccccc2-c2n[nH]c3cccc1c23	inactive
CCN1CCCC1CNC(=O)c1cc(S(=O)(=O)CC)ccc1OC (stereo not given)	inactive
Cc1cc(F)ccc1-c1cc(N2CC[C@@H](O)[C@H]2CO)ncc1N(C)C(=O)C(C)(C)c1cc(C(F)(F)F)cc(C(F)(F)F)c1	inactive
CC(C)(Oc1ccc(C2CCCc3ccccc32)cc1)C(=O)O (stereo not given)	inactive
O=C(O)COc1ccccc1/C=N/NC(=O)c1ccncc1	inactive
O=P(O)(O)CP(=O)(O)O	inactive
C=CC1=C(C(=O)O)N2C(=O)[C@@H](NC(=O)/C(=N\O)c3csc(N)n3)[C@H]2SC1 (stereo in doubt)	inactive
NCCCC[C@H](NC(=O)[C@@H]1CCCN1C(=O)[C@@H]1CSSC[C@H](N)C(=O)N[C@@H](Cc2ccc(O)cc2)C(=O)N[C@@H](Cc2ccccc2)C(=O)N[C@@H](CCC(N)=O)C(=O)N[C@@H](CC(N)=O)C(=O)N1)C(=O)NCC(N)=O	inactive
N[C@@H](Cc1cnc[nH]1)C(=O)O	inactive
O=C(CCCCCCCCc1cccnc1)N1CCC(C=C(c2ccccc2)c2ccccc2)CC1	inactive

— PubChem BioAssay (Tox21)
